The source of these data is PubChem BioAssay (NCI).

The panel holds about 83,000 compounds, 20% with a hit somewhere; the sample as a whole holds those more often.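 The test compound was applied at a single concentration to cells in 96-well plates for 48 hours, and percent growth was recorded.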 Activity calls are given as the source filed them. Rule for the calls: active = growth percent below 10; inactive = the rest.

Among the test systems are DU-145 prostate; K-562 leukemia; MALME-3M melanoma; MDA-MB-231 breast; RXF 393 renal; SF-268 CNS; SF-295 CNS; SF-539 CNS; UACC-257 melanoma; M14 melanoma.
Common to all, as to test: NCI-60 one-dose screen, 48 h (100 = growth as untreated, 0 = no growth, -100 = all killed)
What all share (conditions): 10 µM unless noted

On to `N#Cc1c(NC(=O)c2ccco2)[n+]([O-])c2cc(Cl)c(Cl)cc2[n+]1[O-]`, for which the growth in the test on DU-145 prostate is 103% (inactive); in the test on K-562 leukemia, 96.4% (inactive); with MALME-3M melanoma it was 123% (inactive); with MDA-MB-231 breast, 93.9% (inactive); in the test on RXF 393 renal, 91.3% (inactive); with SF-268 CNS it was 114% (inactive). The growth was 135% (inactive) with SF-295 CNS, 90.4% (inactive) with SF-539 CNS, 99.3% (inactive) in the test with UACC-257 melanoma and 142% (inactive) in the test with M14 melanoma.
As for `COc1ccc(C2=NN(C(C)=O)C(c3c(C)nn(-c4ccccc4)c3N3CCOCC3)C2)cc1` (stereo unspecified), the growth was 107% (inactive) in the test with DU-145 prostate; 99% (inactive) in the test on K-562 leukemia; 106% (inactive) with MALME-3M melanoma; 98.1% (inactive) with MDA-MB-231 breast; 98.7% (inactive) with RXF 393 renal; 95% (inactive) in the test with SF-268 CNS. Besides, the growth in the test on SF-295 CNS is 93.9% (inactive); in the test on SF-539 CNS, 93.7% (inactive); in the test with UACC-257 melanoma, 86.3% (inactive); in the test with M14 melanoma, 94.8% (inactive).
With `CCOc1cc(/C=C/C(=O)C(C(=O)/C=C/c2ccc(OC(=O)CNc3nc4ccccc4[nH]3)c(OCC)c2)C(=O)CNc2nc3ccccc3[nH]2)ccc1OC(=O)CNc1nc2ccccc2[nH]1`, the growth in the test on DU-145 prostate was -24.8% (active); in the test on K-562 leukemia, -26.2% (active); with MALME-3M melanoma, -35.1% (active); in the test on MDA-MB-231 breast, -16.3% (active); in the test with RXF 393 renal, -71.4% (active); in the test with SF-268 CNS, 8.48% (active). For the same compound, the growth in the test with SF-295 CNS is -20.4% (active); in the test on SF-539 CNS, -33.4% (active); with UACC-257 melanoma, 21.1% (inactive); with M14 melanoma, -6.17% (active).
With `COc1cccc(-c2nc(-c3ccc(N)cc3)co2)c1`, the growth with DU-145 prostate is 102% (inactive); in the test with K-562 leukemia, 84.5% (inactive); in the test with MALME-3M melanoma it was 114% (inactive); in the test on MDA-MB-231 breast it was 88.1% (inactive); with RXF 393 renal, 93.2% (inactive); in the test with SF-268 CNS it was 128% (inactive). Also, the growth was 92.8% (inactive) with SF-295 CNS, 110% (inactive) in the test on SF-539 CNS, 93.1% (inactive) in the test with UACC-257 melanoma and 91.1% (inactive) with M14 melanoma.
For the compound `N#Cc1ccc(-c2csc(Nc3ccc4nc5n(c(=O)c4c3)CCC5)n2)cc1`, the growth with DU-145 prostate is 109% (inactive); in the test on K-562 leukemia, 96.8% (inactive); with MALME-3M melanoma, 102% (inactive); with MDA-MB-231 breast, 104% (inactive); in the test with RXF 393 renal, 106% (inactive); with SF-268 CNS, 106% (inactive). In addition, the growth in the test with SF-295 CNS was 98.2% (inactive); in the test on SF-539 CNS it was 101% (inactive); in the test with UACC-257 melanoma, 108% (inactive); with M14 melanoma, 103% (inactive).
As for `COc1cc(/C=N/NC(=O)c2ccc(C(F)(F)F)nc2Nc2cc(Cl)ccc2C)cc(OC)c1OC`, the growth is 154% (inactive) in the test with DU-145 prostate; 83.8% (inactive) in the test on K-562 leukemia; 61.8% (inactive) in the test with MALME-3M melanoma; 86.3% (inactive) in the test on MDA-MB-231 breast; 77.7% (inactive) with RXF 393 renal; 88.9% (inactive) with SF-268 CNS. Further, the growth in the test on SF-295 CNS is 70.9% (inactive); with SF-539 CNS, 103% (inactive); with UACC-257 melanoma, 112% (inactive).
As to `O=C(COc1ccc(/C=C2\Cc3ccccc3C2=O)cc1)c1ccc(Cl)cc1`, the growth was 117% (inactive) with DU-145 prostate; 92.9% (inactive) in the test on K-562 leukemia; 124% (inactive) in the test on MALME-3M melanoma; 82.2% (inactive) in the test with MDA-MB-231 breast; 121% (inactive) with RXF 393 renal; 120% (inactive) in the test with SF-268 CNS. Also, the growth with SF-295 CNS was 121% (inactive); in the test with SF-539 CNS, 101% (inactive); with UACC-257 melanoma, 100% (inactive); in the test with M14 melanoma, 104% (inactive).
`CCSc1nc(-c2ccc(F)cc2)c(C#N)c(=O)[nH]1`: the growth with DU-145 prostate is 122% (inactive); in the test with K-562 leukemia, 124% (inactive); in the test with MALME-3M melanoma, 85.1% (inactive); with MDA-MB-231 breast it was 114% (inactive); in the test with RXF 393 renal it was 104% (inactive); in the test with SF-268 CNS it was 116% (inactive). In addition, the growth with SF-295 CNS was 103% (inactive); in the test on SF-539 CNS, 108% (inactive); in the test on UACC-257 melanoma it was 102% (inactive); in the test with M14 melanoma, 110% (inactive).
On to `Cc1ccc2c(c1)C(=O)/C(=C\Nc1ccc(C(N)=O)cc1)C(O)O2` (stereo unspecified), for which the growth is 107% (inactive) in the test with DU-145 prostate; 97.7% (inactive) with K-562 leukemia; 86.7% (inactive) with MALME-3M melanoma; 83.1% (inactive) in the test with MDA-MB-231 breast; 111% (inactive) with RXF 393 renal; 82.8% (inactive) in the test on SF-268 CNS. Besides, the growth is 94% (inactive) in the test with SF-295 CNS, 99.8% (inactive) with SF-539 CNS and 118% (inactive) in the test on UACC-257 melanoma.
Consider `O=c1oc2c(cc1-c1ccc([N+](=O)[O-])cc1)C(O)Oc1ccccc1-2` (stereo unspecified), for which the growth with DU-145 prostate was 142% (inactive); in the test on K-562 leukemia it was 76.8% (inactive); in the test with MALME-3M melanoma, 77.6% (inactive); in the test on MDA-MB-231 breast, 114% (inactive); in the test with RXF 393 renal, 49.1% (inactive); in the test with SF-268 CNS, 94.7% (inactive). Also, the growth was 67.9% (inactive) in the test on SF-295 CNS, 93.8% (inactive) with SF-539 CNS and 89.3% (inactive) with UACC-257 melanoma.
Consider `CCN1CCN(c2nc(NNC(=O)Cc3ccccc3)nc(N3CCN(C(c4ccccc4)c4ccccc4)CC3)n2)CC1`, for which the growth in the test with DU-145 prostate was 63.5% (inactive); in the test with K-562 leukemia it was 2.28% (active); in the test on MALME-3M melanoma, 77% (inactive); in the test with MDA-MB-231 breast, 82.7% (inactive); in the test on RXF 393 renal, 66.6% (inactive); with SF-268 CNS, 82% (inactive). Moreover, the growth with SF-295 CNS is 68.3% (inactive); with SF-539 CNS, 86.8% (inactive); with UACC-257 melanoma it was -51.5% (active); in the test with M14 melanoma, -68.2% (active).
Take `COC(=O)c1cc2oc(/C=N\NC(=O)c3cc4oc(C)c(C)c4[nH]3)cc2[nH]1`: the growth was 147% (inactive) with DU-145 prostate; 84.1% (inactive) with K-562 leukemia; 82.5% (inactive) in the test on MALME-3M melanoma; 107% (inactive) in the test with MDA-MB-231 breast; 101% (inactive) with RXF 393 renal; 106% (inactive) in the test on SF-268 CNS. Besides, the growth was 84.2% (inactive) in the test on SF-295 CNS, 101% (inactive) in the test on SF-539 CNS and 114% (inactive) in the test on UACC-257 melanoma.
